Screening results: PubChem, Sanford-Burnham Center for Chemical Genomics
The list is not random: actives were taken first. Their share in the collection is about 3%.
SENP7 inh: inhibitors of human SENP7 protease; recombinant SENP7, Z-RLRGG-aminoluciferin luminescence, 40 min; 330,000 compounds, 1.5% hits; AID 434973; inhibition, % at 5 µM;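 active = inhibition above about 50% at the single test dose, limit read from the data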
SENP8 block-1: SENP8 (human) protease inhibition. 360,000 compounds, 0.64% hits. recombinant SENP8, Nedd8 substrate fluorescence. Q96LD8. inhibition, % at 20 µM; in the data active = inhibition mostly above about 40%, no sharp cut-off; inactive = mostly below about 27%
Target sequence (Q96LD8 whole entry, looked up): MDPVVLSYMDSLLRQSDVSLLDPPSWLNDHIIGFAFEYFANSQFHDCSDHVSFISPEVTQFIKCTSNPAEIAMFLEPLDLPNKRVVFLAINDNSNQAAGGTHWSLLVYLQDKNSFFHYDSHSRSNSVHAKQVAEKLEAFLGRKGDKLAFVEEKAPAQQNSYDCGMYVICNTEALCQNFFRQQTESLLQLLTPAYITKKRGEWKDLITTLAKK
TRAIL sens C8: sensitizes caspase-8 expressing cells to TRAIL | AID 624354 | NB7+C8 cells + TRAIL, ATPlite viability luminescence | inhibition (viability loss, TRAIL sensitization), % at 10 µM | 360,000 compounds, 1% hits;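 active = compounds causing at least 50% loss of cell viability in the single-dose screen, relative to plate controls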
SENP6 inh: inhibitors of human SENP6 protease. Recombinant SENP6 catalytic domain, aminoluciferin luminescence. inhibition, % at 10 µM. 330,000 compounds, 1.8% hits. Q9GZR1;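 active = inhibition above about 50% at the single tested dose, limit read from the data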
PPC-1+TRAIL kill: kills PPC-1 cancer cells in the presence of TRAIL. 220,000 compounds, 0.41% hits. PPC-1 cells + TRAIL, ATPLite viability luminescence. AID 1443. cell killing (% activity), % at 4 µM or 5 µM;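 active = cell killing above 50% in the first pass at 4 µM, then a duplicate retest at 5 µM averaging 50% or more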
SENP8 block-2: blocks the human protease SENP8; Q96LD8; purified SENP8, Z-RLRGG-aminoluciferin cleavage, luminescence; inhibition, % at 10 µM; 330,000 compounds, 1.2% hits; in the data active = inhibition above about 50%
SENP8 confirm: confirmation of human SENP8 protease inhibitors; shares compounds with SENP7 inh; 6,200 compounds, 40% hits; inhibition, % at 12.5 µM; Recombinant SENP8, Z-RLRGG-aminoluciferin luminescence, 60 min;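 active = mean inhibition across replicates above about 50%, limit read from the data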
SENP6 conf: confirmation of human SENP6 protease inhibitors; shares compounds with SENP7 inh; recombinant SENP6, Z-RLRGG-aminoluciferin luminescence; inhibition, % at 12.5 µM; 6,200 compounds, 58% hits
SENP7 confirm: confirmation of human SENP7 protease inhibitors | shares compounds with SENP7 inh | recombinant SENP7, Z-RLRGG-aminoluciferin luminescence, 40 min | inhibition, % at 12.5 µM | 6,200 compounds, 69% hits
Casp3 SENP sel: caspase-3 inhibition (SENP selectivity assay); shares compounds with SENP7 inh; purified caspase-3, Z-DEVD-aminoluciferin luminescence, 60 min; inhibition, % at 12.5 µM; 6,200 compounds, 60% hits; AID 488918;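 active = mean inhibition above about 50%, limit read from the data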
Target sequence (P42574 28-227 limits assumed): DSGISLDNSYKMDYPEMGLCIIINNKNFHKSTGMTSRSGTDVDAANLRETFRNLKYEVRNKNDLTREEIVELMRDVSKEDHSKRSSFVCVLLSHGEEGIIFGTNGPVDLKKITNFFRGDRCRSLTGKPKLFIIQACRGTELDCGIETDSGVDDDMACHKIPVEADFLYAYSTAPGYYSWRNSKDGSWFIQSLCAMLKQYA
SENP luc ctr: interferes with luciferase luminescence in SENP counter-screen; Pre-incubated SENP8/Z-RLRGG-aminoluciferin, luciferase luminescence interference; inhibition, % at 12.5 µM; shares compounds with SENP7 inh; AID 488919; 6,200 compounds, 39% hits;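 active = mean inhibition above about 50% when retested at one dose, limit read from the data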
Hits are given with their value; i = inactive; nt = no result given.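 Rule for the calls, unless noted: active = mean inhibition above about 50% in the one-dose retest (limit read from the data); inactive = the rest.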

SMILES	SENP7 inh	SENP8 block-1	TRAIL sens C8	SENP6 inh	PPC-1+TRAIL kill	SENP8 block-2	SENP8 confirm	SENP6 conf	SENP7 confirm	Casp3 SENP sel	SENP luc ctr
CCCNC(=O)c1c(N)n(CC2CCCO2)c2nc3ccccc3nc12 (centres undefined)	79.1	i	i	94.4	i	93.6	i	56.1	i	i	i
CCCCn1c(NC(=O)c2ccco2)c(C(=O)OCC)c2nc3ccccc3nc21	i	i	i	83.8	i	62.2	75.3	89.1	71.1	i	i
CN(C)P1(=O)N(C)CCN1C	nt	i	i	nt	nt	nt	nt	nt	nt	nt	nt
O=C(c1ccc2nc(-c3ccco3)c(-c3ccco3)nc2c1)N1CCC2(CC1)OCCO2	i	i	i	81.9	i	i	i	i	i	i	i
N/C(=N\N=C\c1ccc(O)cc1O)N[N+](=O)[O-]	52.2	i	i	i	i	50.9	61.2	60.2	86.5	88.4	68.5
C[C@]12CCC3C(C1CCC2=O)[C@H](O)C[C@H]1C[C@@H](O)CC[C@]31C (some centres undefined)	i	i	i	i	nt	i	nt	nt	nt	nt	nt
CC(=O)OC1N=C(c2ccccc2Cl)c2cc(Br)ccc2NC1=O (centres undefined)	i	i	i	i	i	i	nt	nt	nt	nt	nt
CCCCn1c(N)c(C(=O)OCCOC)c2nc3ccccc3nc21	i	i	i	i	i	i	nt	nt	nt	nt	nt
CCCCn1c(NS(=O)(=O)c2ccc(C)cc2)c(C(=O)OCC)c2nc3ccccc3nc21	i	i	i	92.8	i	62.1	i	i	i	i	i
O=P(N[C@@H](c1ccccc1)[C@@H]1C[C@H]1CO)(c1ccccc1)c1ccccc1	i	i	i	i	i	i	nt	nt	nt	nt	nt
C=C(C)CSc1nnc([C@@H](N)Cc2c[nH]c3ccccc23)o1	i	i	i	i	i	i	nt	nt	nt	nt	nt
C[C@@H]1CN([C@@H](C)CO)C(=O)CCCn2cc(nn2)CO[C@H]1CN(C)C(=O)Oc1cccc2ccccc12	nt	i	i	nt	nt	nt	nt	nt	nt	nt	nt
COC(=O)C1=C(c2cccc(Cl)c2)C[C@@H]2CC[C@H]1N2C(=O)NCC1CC1	i	i	i	i	nt	i	nt	nt	nt	nt	nt
COc1ccc(-c2cc(=Nc3ccccc3)c3cc(C)ccc3o2)cc1	68.4	i	i	68.5	i	i	i	i	i	i	i
Fc1cccc(F)c1-c1nc(-c2ccc(Cl)cc2)no1	61.2	i	i	71.2	i	65.0	i	65.9	63.4	i	i
Cc1c(N=Nc2c(O)[nH]c(=S)[nH]c2=O)c(=O)n(-c2ccccc2)n1C	i	i	i	i	i	i	nt	nt	nt	nt	nt
CCOC(=O)[C@]12Cc3cc(C)ccc3[C@H]1N(CCC(=O)OC)C(=O)c1cc(OC)ccc12	nt	i	i	nt	nt	nt	nt	nt	nt	nt	nt
NNCc1cccc(O)c1	56.4	i	i	81.4	i	72.5	i	i	55.1	51.8	73.0
COC1=CC=C2[C@H]3Cc4ccc(OC)c5c4[C@@]2(CCN3C)[C@H]1O5	i	i	i	i	nt	i	nt	nt	nt	nt	nt
CCN(CC)C(=O)c1ccc(NC(=O)c2cccc(F)c2)cc1	64.7	i	i	61.5	i	i	56.9	53.7	83.3	82.1	53.0
COc1cc(C(c2c(C)[nH]n(-c3ccccc3)c2=O)c2c(C)[nH]n(-c3ccccc3)c2=O)cc(OC)c1OC	64.4	80.5	i	58.5	nt	i	i	i	i	i	i
CC(C)CN(C(=O)CN1CC=C(c2ccccc2)CC1)c1c(N)n(CC(C)C)c(=O)[nH]c1=O	i	i	i	i	i	i	nt	nt	nt	nt	nt
COc1ccc(-n2c(/C=C/c3ccc(O)cc3)nc3ccccc3c2=O)cc1	i	i	i	i	nt	i	nt	nt	nt	nt	nt
Nc1ccccc1C(=O)OCCc1ccccc1	75.3	i	i	76.1	nt	72.5	69.2	75.0	91.5	60.3	67.3
